Assay results taken from PubChem BioAssay AID652162 (Broad Institute, 2013).
The campaign covered roughly 350,000 compounds. About 840 (0.24%) were called active. This excerpt belongs to a sample that is enriched for actives. Values without a mark were called inactive. Rule as the data show it: active = inhibition above about 10%; inactive = the rest.

The molecules below were run against Toxin B (Clostridioides difficile) (UniProt P18177) (assay: TcdB glycohydrolase inhibitors, primary screen, biochemical, single point, plate reader (AID 652162)). Details: TcdB glycohydrolase enzymatic assay, at 9.99 µM, hits give high values.
Chain of Toxin B (Clostridioides difficile) (P18177 whole entry, looked up): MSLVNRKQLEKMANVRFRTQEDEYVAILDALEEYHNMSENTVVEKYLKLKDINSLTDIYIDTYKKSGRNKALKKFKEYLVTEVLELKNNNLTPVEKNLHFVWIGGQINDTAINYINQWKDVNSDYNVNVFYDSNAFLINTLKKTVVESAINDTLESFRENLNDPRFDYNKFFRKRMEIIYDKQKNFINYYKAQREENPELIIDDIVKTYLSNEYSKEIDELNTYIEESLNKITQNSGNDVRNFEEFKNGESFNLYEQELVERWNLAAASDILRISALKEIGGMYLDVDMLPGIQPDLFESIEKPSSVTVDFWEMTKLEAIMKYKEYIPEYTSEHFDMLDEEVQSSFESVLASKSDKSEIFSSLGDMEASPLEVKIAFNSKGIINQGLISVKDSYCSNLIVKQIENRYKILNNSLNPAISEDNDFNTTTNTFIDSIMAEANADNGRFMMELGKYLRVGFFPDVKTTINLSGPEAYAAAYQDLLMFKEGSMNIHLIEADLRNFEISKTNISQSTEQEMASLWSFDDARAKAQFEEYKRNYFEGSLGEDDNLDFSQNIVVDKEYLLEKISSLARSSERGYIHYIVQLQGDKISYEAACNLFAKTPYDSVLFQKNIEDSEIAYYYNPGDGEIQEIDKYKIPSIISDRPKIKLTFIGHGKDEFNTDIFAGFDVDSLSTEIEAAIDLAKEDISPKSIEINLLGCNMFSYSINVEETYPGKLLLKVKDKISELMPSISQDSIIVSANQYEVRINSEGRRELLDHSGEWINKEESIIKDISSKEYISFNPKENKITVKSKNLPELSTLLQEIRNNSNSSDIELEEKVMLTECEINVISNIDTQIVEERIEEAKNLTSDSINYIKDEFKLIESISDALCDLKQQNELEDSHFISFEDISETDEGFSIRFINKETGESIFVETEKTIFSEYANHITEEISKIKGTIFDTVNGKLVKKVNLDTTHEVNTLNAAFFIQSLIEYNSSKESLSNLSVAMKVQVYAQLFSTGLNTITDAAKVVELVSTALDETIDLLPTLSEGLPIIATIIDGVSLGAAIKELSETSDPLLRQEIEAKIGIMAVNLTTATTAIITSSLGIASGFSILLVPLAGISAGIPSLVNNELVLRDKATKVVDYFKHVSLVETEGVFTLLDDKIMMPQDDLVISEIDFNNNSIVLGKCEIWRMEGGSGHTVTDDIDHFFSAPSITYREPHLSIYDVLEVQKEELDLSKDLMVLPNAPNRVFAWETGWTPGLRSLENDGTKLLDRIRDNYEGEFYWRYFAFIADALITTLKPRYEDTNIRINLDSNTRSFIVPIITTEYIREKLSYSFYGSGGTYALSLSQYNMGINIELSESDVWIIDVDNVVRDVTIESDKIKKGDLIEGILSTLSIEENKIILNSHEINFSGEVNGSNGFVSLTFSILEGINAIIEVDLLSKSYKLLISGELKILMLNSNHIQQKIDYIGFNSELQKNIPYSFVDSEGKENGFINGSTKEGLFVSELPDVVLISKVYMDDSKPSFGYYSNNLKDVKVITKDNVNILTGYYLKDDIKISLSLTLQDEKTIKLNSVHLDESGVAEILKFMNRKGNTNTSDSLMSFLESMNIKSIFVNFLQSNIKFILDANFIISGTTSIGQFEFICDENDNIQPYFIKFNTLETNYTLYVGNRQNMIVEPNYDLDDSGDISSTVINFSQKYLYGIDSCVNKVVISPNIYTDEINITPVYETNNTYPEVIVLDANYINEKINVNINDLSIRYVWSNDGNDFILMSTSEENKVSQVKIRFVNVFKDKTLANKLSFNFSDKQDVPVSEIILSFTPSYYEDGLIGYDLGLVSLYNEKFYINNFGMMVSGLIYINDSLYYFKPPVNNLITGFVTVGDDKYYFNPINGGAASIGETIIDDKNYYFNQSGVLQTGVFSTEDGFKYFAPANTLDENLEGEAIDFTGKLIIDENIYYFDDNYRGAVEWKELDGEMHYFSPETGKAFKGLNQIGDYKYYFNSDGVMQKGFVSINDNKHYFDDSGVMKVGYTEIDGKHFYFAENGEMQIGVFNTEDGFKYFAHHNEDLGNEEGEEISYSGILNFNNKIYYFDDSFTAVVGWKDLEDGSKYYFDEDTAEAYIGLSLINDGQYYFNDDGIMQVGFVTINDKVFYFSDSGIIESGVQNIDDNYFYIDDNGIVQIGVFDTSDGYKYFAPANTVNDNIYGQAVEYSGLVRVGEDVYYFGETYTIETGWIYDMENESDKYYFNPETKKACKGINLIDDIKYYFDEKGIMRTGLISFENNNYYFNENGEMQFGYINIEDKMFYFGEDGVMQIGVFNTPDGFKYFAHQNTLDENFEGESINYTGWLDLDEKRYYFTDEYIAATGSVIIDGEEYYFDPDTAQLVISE
Molecule `S=C(NCc1ccco1)Nc1ccc2c(c1)OCCO2` has an inhibition of -0.084%. In the case of `CN1C(=O)c2cc(NC(=O)c3ccccc3)ccc2OC[C@@H]2O[C@H](CC(=O)NCC3CC3)CC[C@@H]21`, the inhibition is reported as 0.093%. `COc1ccc(CN(C)C[C@H]2OCCCC[C@H](C)Oc3ccc(NC(=O)NC4CCCCC4)cc3C(=O)N([C@@H](C)CO)C[C@@H]2C)cc1` gave an inhibition of 0.374%. `O=C(C[C@H]1C[C@@H]2c3cc(NC(=O)c4ccc5c(c4)OCO5)ccc3O[C@@H]2[C@@H](CO)O1)NCc1cccnc1` showed an inhibition of -0.896%. `CN1CCN(/N=C/c2ccc(C#N)cc2)CC1` gave an inhibition of 0.047%. With `Cc1cccn2c(CN(C)C3CCCc4ccccc43)c(C(=O)N3CCOCC3)nc12` (stereo unspecified) the inhibition was 11% (active). `COc1ccccc1NC(=O)N1CC(=O)N2[C@H](C1)[C@H](c1ccc(C#Cc3ccccc3)cc1)[C@@H]2CO` showed an inhibition of 0.309%. `C[C@H](CO)N1C[C@H](C)[C@H](CN(C)Cc2ccc3c(c2)OCO3)Oc2c(NC(=O)NC3CCCCC3)cccc2C1=O` was tested, and the inhibition was -1.25%. `Cc1cc(C)nc(Nc2n[nH]c(-c3ccccc3N)n2)n1` showed an inhibition of -0.68%. `CO[C@@H]1CN(C)C(=O)c2cc(NC(=O)C3CC3)ccc2OC[C@H](C)N(C(=O)c2ccccc2F)C[C@H]1C` showed an inhibition of 0.856%. Molecule `COc1ccccc1-n1c(SCC(=O)O)nc2sc3c(c2c1=O)CCC3` has an inhibition of -0.511%. For `C=CCC1=C/C(=C\c2c(N)n3nc(CC(=O)N4CCOCC4)sc3nc2=O)C=C(OC)C1=O`, the inhibition was -3.86%. `COCC#Cc1cnc2c(c1)C(=O)N([C@@H](C)CO)C[C@@H](C)[C@@H](CN(C)S(=O)(=O)c1cccc(OC)c1)O2` was tested, and the inhibition was 0.452%. For `COC(=O)Cc1ccc(NC(=S)NCc2ccco2)cc1`, the inhibition was 16% (active). Work on `COCc1cn(CC[C@H]2CC[C@H](NC(=O)Nc3ccc4c(c3)OCO4)[C@@H](CO)O2)nn1` yielded an inhibition of 0.036%. `COc1ccc(S(=O)(=O)Nc2ccc3c(c2)C(=O)N([C@H](C)CO)C[C@@H](C)[C@H](CN(C)C(=O)c2ccncc2)OCCCC[C@@H](C)O3)cc1` was tested, and the inhibition was 1.52%. `COc1ccc(S(=O)(=O)N2CCCCC2)cc1C(=O)NC1CCS(=O)(=O)C1` (stereo unspecified) gave an inhibition of 0.566%. For `CC(=O)N(C)C[C@@H]1Oc2cc(-c3cncnc3)ccc2S(=O)(=O)N([C@@H](C)CO)C[C@H]1C`, the inhibition was -0.296%. With `CCCNC(=O)C[C@H]1C[C@@H]2c3cc(NC(=O)NC4CCCC4)ccc3O[C@@H]2[C@@H](CO)O1` the inhibition was -0.087%. `Cn1cnc(CCNC(=O)C[C@H]2CC[C@@H]3[C@H](COC[C@H](O)CN3C(=O)C3CC3)O2)c1` gave an inhibition of -0.073%. `COC(=O)[C@@H]1[C@@H](CO)[C@@H]2Cn3c(ccc(-c4ccc(OC)cc4)c3=O)[C@@H]2N1C` was tested, and the inhibition was -0.952%. For `C[C@@H]1CN([C@H](C)CO)C(=O)c2cc(NC(=O)NC3CCCCC3)ccc2O[C@@H](C)CCCCO[C@H]1CN(C)C(=O)Nc1ccccc1`, the inhibition was 0.722%. With `COC(=O)CN1C(C)=Nc2ccc(Br)cc2C1c1ccccc1` (stereo unspecified) the inhibition was 55.6% (active). `O=C(c1ccc(N2CCOCC2)c([N+](=O)[O-])c1)N1CCN(S(=O)(=O)c2cccs2)CC1` showed an inhibition of 3.29%. In the case of `Cc1nonc1C(=O)N/N=C/c1ccc(O)cc1`, the inhibition is reported as 5.9%. In the case of `Cn1c(=O)[nH]c(=O)c2c1[nH]c(=S)n2Cc1ccccc1`, the inhibition is reported as 20.2% (active). `CCOC(=O)C1=CC[C@@H](c2ccncc2)N(S(=O)(=O)c2ccc(C)cc2)C1` was tested, and the inhibition was 3.35%. `CN(c1ccc(O)cc1)c1nc(-c2cccnc2)cs1` was tested, and the inhibition was 14.9% (active). Work on `O=C(NNC(=O)C1CCC1)c1ccccc1` yielded an inhibition of 1.5%. `COCCN(Cc1nc(-c2ccc(C(F)(F)F)cc2)no1)C(C)C` gave an inhibition of 1.49%. For `O=C(NC1CCN(C(=S)Nc2ccc(Cl)cc2)CC1)C1CCCCC1`, the inhibition was -0.645%. For `COc1ccc(-c2ccc(OC(=O)NC3CCS(=O)(=O)C3)cc2)cc1` (stereo unspecified), the inhibition was 10.6% (active). With `CCNC(=O)C[C@H]1CC[C@@H]2[C@H](COC[C@H](O)CN2C(=O)Nc2c(C)noc2C)O1` the inhibition was -1.03%. `COC(=O)C[C@H]1CC[C@H]2[C@@H](COc3ccc(NC(=O)C4CC4)cc3C(=O)N2C)O1` gave an inhibition of 0.647%. For `COc1ccc(NC(=O)N(C)C[C@H]2Oc3cc(-c4ccncc4)ccc3S(=O)(=O)N([C@@H](C)CO)C[C@H]2C)cc1`, the inhibition was 0.138%. Work on `C[C@@H]1CN([C@H](C)CO)C(=O)c2cc(NS(=O)(=O)c3ccc(Cl)cc3)ccc2O[C@@H](C)CCCCO[C@H]1CN(C)Cc1ccccc1` yielded an inhibition of -0.656%. With `O=C(NN=C1CCC(=NNC(=O)c2cccnc2)CC1)c1cccnc1` the inhibition was 54% (active). `C[C@H]1CN([C@@H](C)CO)S(=O)(=O)c2ccc(-c3ccccc3F)cc2O[C@H]1CN(C)C(=O)C1CC1` gave an inhibition of -0.346%. In the case of `C[C@@H]1CN([C@@H](C)CO)C(=O)c2cc(-c3ccc(F)cc3)cnc2O[C@@H]1CN(C)Cc1ccc(C(=O)O)cc1`, the inhibition is reported as -1.74%. With `CCCC(=O)Nc1ccc2c(c1)C(=O)N(C)C[C@H](OC)[C@H](C)CN(CCc1ccccc1)[C@H](C)CO2` the inhibition was 0.195%. For `CCCC(=O)N1CC2(CCN(C(=O)C3CC3)CC2)c2c(n(C)c3cc(OC)ccc23)[C@H]1CO`, the inhibition was -0.231%. For `CO[C@@H]1CC[C@@H]2CCOc3c(C#N)cccc3C(=O)N(C)C[C@@H](C)C(=O)N(C)C[C@@H]1O2`, the inhibition was -0.159%. `Nc1ccccc1-c1nc2ccncc2[nH]1` was tested, and the inhibition was 12.2% (active). `C[C@H]1CN([C@@H](C)CO)C(=O)c2cc(NS(=O)(=O)c3ccccc3)ccc2O[C@@H]1CN(C)C(=O)NC1CCCCC1` showed an inhibition of 3.22%. With `CC(C)NC(=O)Nc1ccc2c(c1)C(=O)N([C@@H](C)CO)C[C@H](C)[C@@H](CN(C)C)O2` the inhibition was 0.811%. `CCc1ccc(N2CC(O)=C(c3nc4ccccc4c(=O)[nH]3)C2=N)cc1` showed an inhibition of 2.4%. `Cc1ccc(S(=O)(=O)N(C)C[C@@H]2OCCCC[C@@H](C)Oc3ccc(NC(=O)Nc4ccc(C(F)(F)F)cc4)cc3C(=O)N([C@@H](C)CO)C[C@@H]2C)cc1` was tested, and the inhibition was -1.2%. `Nc1nnn(CC(=O)N/N=C/c2ccccc2)n1` was tested, and the inhibition was 1.05%. `COc1ccc(S(=O)(=O)N(C)C[C@@H]2Oc3ccc(NC(=O)C4CC4)cc3CC(=O)N([C@@H](C)CO)C[C@@H]2C)cc1` showed an inhibition of 0.342%. For `C[C@H](CO)N1C[C@H](C)[C@H](CN(C)Cc2ccc3c(c2)OCO3)OCCCC[C@H](C)Oc2ccc(NC(=O)c3ccccc3)cc2C1=O`, the inhibition was -0.045%. For `COc1ccc(NC(=O)Nc2ccc3c(c2)C(=O)N([C@H](C)CO)C[C@H](C)[C@H](CN(C)C(=O)Nc2c(C)noc2C)OCCCC[C@@H](C)O3)cc1`, the inhibition was 0.188%. `C=CCn1c(SCc2ccccc2)nc2c1c(=O)[nH]c(=O)n2C` gave an inhibition of 1.32%. For `O=C(N/C(=C\c1ccc(F)cc1)C(=O)N1CCCCCC1)c1ccccc1`, the inhibition was 1.06%. `CNC[C@H]1Oc2cc(C#CC(C)(C)O)ccc2S(=O)(=O)N([C@@H](C)CO)C[C@@H]1C` was tested, and the inhibition was -0.494%. `O=C(c1cnccn1)N1CC(=O)N2[C@H](C1)[C@H](c1ccc(/C=C/c3ccccc3)cc1)[C@@H]2CO` gave an inhibition of 0.636%. With `Cc1ccc(NNC(=O)C2CCC2)cc1C` the inhibition was 58.9% (active). `O=C(CC(=O)c1cccnc1)c1ccccc1` gave an inhibition of 0.622%. For `C[C@@H]1CCCCO[C@H](CN(C)C(=O)Nc2cccc3ccccc23)[C@H](C)CN([C@@H](C)CO)C(=O)c2cc(NC(=O)CCCN(C)C)ccc2O1`, the inhibition was -0.333%. In the case of `O=C(N/C(=C\c1ccc(O)cc1)C(=O)N1CCCCC1)c1ccccc1`, the inhibition is reported as 14.3% (active). `COCC(=O)Nc1ccc2c(c1)C(=O)N(C)[C@@H]1CC[C@@H](CC(=O)NCC(F)(F)F)O[C@H]1CO2` gave an inhibition of 0.945%. `CO[C@@H]1CN(C)C(=O)c2cc(NC(=O)c3ccc4c(c3)OCO4)ccc2OC[C@H](C)N(CCC(F)(F)F)C[C@H]1C` showed an inhibition of 1.3%. In the case of `O=C1C=CCCN1C(=O)/C=C/c1ccc(F)cc1`, the inhibition is reported as 0.919%. Molecule `C[C@@H]1CCCCO[C@@H](CN(C)C(=O)NC2CCCCC2)[C@H](C)CN([C@H](C)CO)C(=O)c2cc(NS(=O)(=O)c3ccc(Cl)cc3)ccc2O1` has an inhibition of -0.076%. `COc1ccccc1CNC(=O)C[C@@H]1CC[C@H]2[C@@H](COc3ccc(NS(=O)(=O)c4ccc(C)cc4)cc3C(=O)N2C)O1` gave an inhibition of 0.867%. With `CCS(=O)(=O)Nc1ccc2c(c1)C(=O)N(C)C[C@@H](OC)[C@@H](C)CN(C(=O)COC)[C@H](C)CO2` the inhibition was -1.04%. With `O=C(c1ccc(N2CCOCC2)c([N+](=O)[O-])c1)N1CCN(c2ccccc2F)CC1` the inhibition was 10.3% (active). Work on `C[C@@H]1CCCCO[C@@H](CN(C)C(=O)NC2CCCCC2)[C@@H](C)CN([C@@H](C)CO)C(=O)c2cc(NC(=O)C3CCCCC3)ccc2O1` yielded an inhibition of 0.287%. With `CCOC(=O)C1=CCC(c2ccc(F)cc2)N(S(=O)(=O)c2ccc(C)cc2)C1` (stereo unspecified) the inhibition was 1.19%. In the case of `CN(CCOc1ccccc1)Cc1nc2cc(Cl)ccc2c(=O)[nH]1`, the inhibition is reported as -0.715%. `CN(C)c1ccc(-c2nnc(-c3cccnc3)o2)cc1` was tested, and the inhibition was 0.383%. `O=C(C[C@@H]1C[C@@H]2c3cc(NC(=O)Nc4ccc(F)cc4)ccc3O[C@@H]2[C@H](CO)O1)NCC(F)(F)F` gave an inhibition of 0.33%.
